# Results as given in PubChem BioAssay (NCATS).
# Where “and” joins values, the source holds several entries; their conditions need not be identical. Equal values may be shown once. Results filed as inconclusive are left out. Entries that show only a call come without a potency. Calls of active or inactive are those of the source. Calls come from the whole dose curve; as a rule, active = well fitted inhibition curve with a large enough effect; inconclusive = small, poorly fitted or top-dose-only effect; inactive = flat fitted curve, though single readings scatter.
# Columns and labels:
# Test in all cases: qHTS profiling for inhibitors of Plasmodium falciparum proliferation (AID 504749); note: nearly all actives have a fitted effect of over 60% in size
# Conditions in all cases: P. falciparum in erythrocytes, SYBR Green DNA, 72 h; series mostly up to 28.7 µM
# [1] = tested on: FAB9
# How it was run: (§1)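 Quantitative HTS: compounds pinned into medium, infected erythrocytes added (0.3% parasitemia, 2.5% hematocrit), 72 h culture at 37 C under 5% CO2. Saponin/Triton lysis with SYBR Green I, overnight RT, then fluorescence read.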
# [2] = tested on: HB3
# How it was run: as §1
# [3] = tested on: JCK
# How it was run: as §1
# [4] = tested on: N140
# How it was run: as §1
# [5] = tested on: P93_24
# How it was run: as §1
# [6] = tested on: PAD
# How it was run: as §1
# [7] = tested on: PC15
# How it was run: as §1
# [8] = tested on: ICS
# How it was run: as §1
# [9] = tested on: P94_40
# How it was run: as §1
# [10] = tested on: GB4
# How it was run: as §1
# Potency is the fitted concentration of half-maximal effect.
Structure (SMILES),Potency [1],Potency [2],Potency [3],Potency [4],Potency [5],Potency [6],Potency [7],Potency [8],Potency [9],Potency [10]
CC12NC(Cc3ccccc31)c1ccccc12 (stereo not drawn),inactive,inactive,inactive,inactive,10 µM (active),inactive,inactive,,,
C=CCC1(C(C)CCC)C(=O)N=C(S)NC1=O (stereo not drawn),inactive,inactive,inactive,inactive,inactive,inactive,inactive,inactive,inactive,
CC(C)(C)c1cc(O)ccc1O,,10 µM (active),,11.2 µM (active),11.2 µM (active) and 8.91 µM (active),11.2 µM (active),11.2 µM (active),3.16 µM (active) and 2 µM (active),7.08 µM (active) and 12.6 µM (active),3.79 µM (active) and 12 µM (active)
[Cl-].[Cl-].[Hg+2],7.08 µM (active),inactive,,10 µM (active),,7.08 µM (active),,12.6 µM (active),,4.78 µM (active)
C/C(=C\c1csc(C)n1)[C@@H]1C[C@@H]2O[C@]2(C)CCC[C@H](C)[C@H](O)[C@@H](C)C(=O)C(C)(C)[C@@H](O)CC(=O)O1,,0.0009 µM (active),0.0089 µM (active),0.0045 µM (active),0.0035 µM (active),0.0035 µM (active),,0.0018 µM (active),2.8 nM (active),0.0019 µM (active)
C[C@@H](Cc1ccccc1)NCCC(c1ccccc1)c1ccccc1,inactive,,inactive,,,,,3.16 µM (active),,
CCOP(=O)(OCC)O/C(=C/Cl)c1ccc(Cl)cc1Cl,inactive,inactive,inactive,inactive,,inactive,inactive,,,
c1ccc(C2(N3CCCC3)CCCCC2)cc1,,,inactive,12.6 µM (active),5.62 µM (active),,,,inactive,12 µM (active)
CCOc1ccc2c3c1O[C@H]1[C@@H](O)C=C[C@H]4[C@@H](C2)N(C)CC[C@@]341,inactive,inactive,inactive,inactive,inactive,inactive,inactive,inactive,inactive,
N#CC(C#N)=Cc1cc(O)c(O)c(O)c1,,8.91 µM (active),,15.8 µM (active),5.01 µM (active),7.08 µM (active),6.31 µM (active),2.82 µM (active),11200 nM (active),10.7 µM (active)
F/C(COc1ccc2c(c1)[nH]c1ccccc12)=C1/CN2CCC1CC2,inactive,,,10 µM (active),6.31 µM (active),8.91 µM (active),,3.55 µM (active),,
CCCCCCCCCC(=O)O[C@H]1CC[C@H]2[C@@H]3CCC4=CC(=O)CC[C@]4(C)[C@H]3CC[C@]12C,inactive,inactive,inactive,inactive,inactive,inactive,inactive,,inactive,inactive
CCN(CC)C(=O)/C(Cl)=C(\C)OP(=O)(OC)OC,inactive,inactive,inactive,inactive,inactive,inactive,inactive,inactive,inactive,
OC(c1ccccc1)(c1ccccc1)C1CN2CCC1CC2 (stereo not drawn),inactive,inactive,inactive,inactive,inactive,,,,inactive,
CC1CCC(C(C)C)C(OC(=O)c2ccccc2N)C1 (stereo not drawn),inactive,,inactive,inactive,inactive,inactive,,,,
